# Results: paper PMC7819943, “Rice protein-binding microarrays: a tool to detect cis-acting elements near promoter regions in rice”
# In all, about 35,000 sequences were measured (“fluorescence intensity (a.u.)”: median about 10,000, highest 2% from about 52,000 on). This is one part of a sample in which the highest values are shown more often than they occur.
# Biological target: T1, OsWOX13 (Oryza sativa, UniProt Q5QMM3 1-267)
# T1 sequence: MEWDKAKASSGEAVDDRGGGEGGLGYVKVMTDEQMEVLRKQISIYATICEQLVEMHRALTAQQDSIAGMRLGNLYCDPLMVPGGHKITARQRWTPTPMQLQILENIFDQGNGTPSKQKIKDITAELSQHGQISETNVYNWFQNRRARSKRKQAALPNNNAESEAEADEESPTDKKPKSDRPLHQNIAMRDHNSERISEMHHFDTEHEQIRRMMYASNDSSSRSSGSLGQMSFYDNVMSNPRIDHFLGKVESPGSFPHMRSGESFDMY
# Assay: protein-binding microarray (RPBM); PBS, 2% BSA, 51.3 ng/ul salmon testes DNA, 50 uM zinc acetate, 200 nM TF, 25 C, 1 h; high values mean tight binding
# Details: protein: recombinant; tags: N-terminal polyhistidine and DsRed monomer fusion (pET32a); label: CyDye5-dUTP incorporated in the synthesized complementary strand; 3' TTTTT single-stranded linker to array surface; dsDNA, one strand shown
# Outline: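 Binding signal is defined as the fluorescence intensity of each feature in arbitrary units, read on an Axon 4000B scanner. Transcription factors with N-terminal polyhistidine and DsRed fusions came from E. coli BL21-CodonPlus and were purified on Ni–NTA. They were incubated at 200 nM for 1 h at 25 °C on a custom Agilent array that had been made double-stranded with Cy5-dUTP, with 50 µM zinc acetate present, and the array was washed.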
row,Sequence,binding signal
1,TTCAATTTGATTTTGATTTTAGGTGAATCTATAGATATCACGGAGTCACCTAGTGCAG,9990 fluorescence intensity (a.u.)
2,CGGCGTTAATTGTCCTTCGATCCATTATTACAGAAACACTCGGAGTCACCTAGTGCAG,15400 fluorescence intensity (a.u.)
3,TCCAGTGATTAATCTCTTCTCCATCTCTGCCCTGCACCCTCGGAGTCACCTAGTGCAG,21400 fluorescence intensity (a.u.)
4,CCCAATTGGTGATTAGATAATCCTGTCACTTTCTTCAAGTCGGAGTCACCTAGTGCAG,54100 fluorescence intensity (a.u.)
5,GCATCGGAATTTTGGATGTGATTGCCTGCATCGGATGGATCGGAGTCACCTAGTGCAG,18200 fluorescence intensity (a.u.)
6,ATTATACTATGATTGTACTGTAATTACATCTGTCAAATTTCGGAGTCACCTAGTGCAG,24500 fluorescence intensity (a.u.)
7,GTGCCATTAATTTTGACTACTACTTGTGTGTCCTATCAAACGGAGTCACCTAGTGCAG,7280 fluorescence intensity (a.u.)
8,ACGAATCTAATGAGCCTAATTAATCCATGATTAGCCTATGCGGAGTCACCTAGTGCAG,21200 fluorescence intensity (a.u.)
9,TTATGACCGGTTTTGATTAGTTAAGAGACGCCAGATATCTCGGAGTCACCTAGTGCAG,14300 fluorescence intensity (a.u.)
10,ACTGATTGCTGTTGGTCATTCCCGGGCCAGTCCCCACTCCCGGAGTCACCTAGTGCAG,52400 fluorescence intensity (a.u.)
11,TTAGATTGGTTATAGATGAATTGGAGCTAGTAGTGGGTTGCGGAGTCACCTAGTGCAG,56200 fluorescence intensity (a.u.)
12,TCCTAATTGTACAATTAATTAAATTAAGTACAGTCCTATGCGGAGTCACCTAGTGCAG,53000 fluorescence intensity (a.u.)
13,TGCTAATGGCGGCCATAGATTTGTACAAGTATCAGCTGAGCGGAGTCACCTAGTGCAG,4480 fluorescence intensity (a.u.)
14,CCTGCATCATCAATCTGCCTACATATCGATCGATTGATCTCGGAGTCACCTAGTGCAG,4630 fluorescence intensity (a.u.)
15,TTCATTAATCACAGATTCAATTTGCTCCTATATATAATCCCGGAGTCACCTAGTGCAG,12700 fluorescence intensity (a.u.)
16,ACTCACGCGCAATTAGCTGGTTTTGATGGGTCAGGAGGAACGGAGTCACCTAGTGCAG,5020 fluorescence intensity (a.u.)
17,ATTTGAAATTTAAATTTTAGCTTTTGCTTTAGTTTATTTGCGGAGTCACCTAGTGCAG,8720 fluorescence intensity (a.u.)
18,TTCATTAATCTCCCGGTGATGGATGAACGGGGAAAAGGGCCGGAGTCACCTAGTGCAG,4280 fluorescence intensity (a.u.)
19,GAGATATAATTGATTAGAGTTACTTTCAATCTTTTCCGTGCGGAGTCACCTAGTGCAG,62000 fluorescence intensity (a.u.)
20,AGATGCTGCATGGTTGATTGGTTTCAAGTAATTTCATGGGCGGAGTCACCTAGTGCAG,7340 fluorescence intensity (a.u.)
21,TAGTGATTTTGTGAAATCTCAAAATATATTGATCCAGCTTCGGAGTCACCTAGTGCAG,5030 fluorescence intensity (a.u.)

row,Sequence,binding signal
1,TAAACATCTGATTAGCTAAAAGTGTTTAATTAGATTTCCACGGAGTCACCTAGTGCAG,21800 fluorescence intensity (a.u.)
2,GCTTAATTGATTAATTTGCTGGACGAGGAATCTTCTATGTCGGAGTCACCTAGTGCAG,64600 fluorescence intensity (a.u.)
3,TGCTGGTTGATTGATTGATTGATGGACAAATAGGTAGATGCGGAGTCACCTAGTGCAG,56300 fluorescence intensity (a.u.)
4,GGTTCCACTATCAATCTTAGACAGTATAAACAGGTCAACACGGAGTCACCTAGTGCAG,5380 fluorescence intensity (a.u.)
5,TGATGAGATTGATCCGATGATCTCCTCTTTAAATTTCTCGCGGAGTCACCTAGTGCAG,19100 fluorescence intensity (a.u.)
6,GAAAATAGTATGATTGAAAATGACGTAAAGTGAATAGACCCGGAGTCACCTAGTGCAG,23000 fluorescence intensity (a.u.)
7,TTACAAGACTTTCAATTATTATCCACATTTATATAGATGTCGGAGTCACCTAGTGCAG,7150 fluorescence intensity (a.u.)
8,TGTTAAATTATATCTAAGGAAACCGGTTTTGATTTCCTTCCGGAGTCACCTAGTGCAG,11100 fluorescence intensity (a.u.)
9,CATTTAATTCATTGTTATATATATATATATATAGACACACCGGAGTCACCTAGTGCAG,3920 fluorescence intensity (a.u.)
10,ACAATTAACTAATAATAATTAGTGATTACTTATCTTGATTCGGAGTCACCTAGTGCAG,45300 fluorescence intensity (a.u.)
11,CTCTAATGAATGTGCATGTTATGTTTCCAAATCTCACTAGCGGAGTCACCTAGTGCAG,3850 fluorescence intensity (a.u.)
12,TTAATTGATCACATATTAATGGGCAACGCTGTTTTCCATGCGGAGTCACCTAGTGCAG,63600 fluorescence intensity (a.u.)
13,GGAAATTTAACTATTTGCCACTTTTAGGTTTATCAATTATCGGAGTCACCTAGTGCAG,4880 fluorescence intensity (a.u.)
14,ATTAACTATAAATGATTTGGAGTCAATAGTTGGCTATAATCGGAGTCACCTAGTGCAG,16100 fluorescence intensity (a.u.)
15,AAGGCACGTTGATTGGACTAGTAGTACTACTACGTAGTAGCGGAGTCACCTAGTGCAG,18400 fluorescence intensity (a.u.)
16,GATTAATTGAAAGTTTACATGGACGACGTTGACTCGGGGCCGGAGTCACCTAGTGCAG,54700 fluorescence intensity (a.u.)
17,ACAAAACCATTTGTGATTTTCTTTGAGTGCCCAGTTTTGTCGGAGTCACCTAGTGCAG,3210 fluorescence intensity (a.u.)
18,TTGAATGACTACGAATTTGTTTAAATATTTGCATTCCATCCGGAGTCACCTAGTGCAG,7180 fluorescence intensity (a.u.)
19,CCGCACTCTATTATTGTATTGATTAGCTTGTGTCATTCGCCGGAGTCACCTAGTGCAG,20500 fluorescence intensity (a.u.)
20,TGGGATTGGGAAATAAATGAAGGGTTAGGATTAAATGGAACGGAGTCACCTAGTGCAG,24100 fluorescence intensity (a.u.)
21,ATTGATCAATCGATCAATCCCTCCTTCCCCATCCAATCCTCGGAGTCACCTAGTGCAG,4160 fluorescence intensity (a.u.)
